Screens from PubChem.
D1 PAM – human D1 dopamine receptor positive modulation. P21728. HEK293 TREx D1 cells, calcium flux, dopamine EC20 potentiation. 360,000 compounds, 0.036% hits. potentiation, % at 10 µM; in the data active = potentiation above about 30%
Target sequence (P21728 whole entry, looked up): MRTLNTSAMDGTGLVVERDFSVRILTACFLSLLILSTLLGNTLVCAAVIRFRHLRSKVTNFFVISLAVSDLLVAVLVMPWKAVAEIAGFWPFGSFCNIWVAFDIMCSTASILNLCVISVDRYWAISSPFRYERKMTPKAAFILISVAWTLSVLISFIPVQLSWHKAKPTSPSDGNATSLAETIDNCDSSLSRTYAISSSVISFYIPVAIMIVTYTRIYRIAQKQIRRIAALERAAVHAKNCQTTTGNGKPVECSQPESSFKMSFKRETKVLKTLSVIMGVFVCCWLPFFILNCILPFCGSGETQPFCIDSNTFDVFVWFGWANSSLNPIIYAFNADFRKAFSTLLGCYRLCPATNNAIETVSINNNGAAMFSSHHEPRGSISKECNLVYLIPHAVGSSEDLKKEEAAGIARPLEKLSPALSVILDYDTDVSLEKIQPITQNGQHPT
TRHR agonist – agonists of human TRH receptor. activation, % at 2 µM. AID 493084. 360,000 compounds, 0.18% hits. TRHR cells, calcium flux fluo-8, FDSS agonist mode. P34981
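TRHR-expressing cells loaded with fluo-8 calcium dye; 23 nL library compound pin-transferred, kinetic FDSS fluorescence (Ex 480/Em 530) recorded about 180 s for agonist-induced calcium release, before a 10 nM TRH EC20 addition for potentiator mode.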
TRHR enhancer – TRH receptor (human) allosteric enhancement | P34981 | TRHR cells, fluo-8 calcium fluorescence, EC20 TRH enhancement | enhancement, % at 2 µM | 360,000 compounds, 0.66% hits | AID 493056; in the data active = enhancement above about 30%
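TRHR-expressing cells loaded with fluo-8 calcium dye were read kinetically (ex 480/em 530) during compound addition, then stimulated with an EC20 of TRH (10 nM final). Enhancement of the Gq-mediated intracellular calcium response was scored.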
D1 ag – agonists of human D1 dopamine receptor; HEK293 T-REx D1 cells, calcium flux, agonist mode; 360,000 compounds, 1% hits; P21728; activation, % at 2 µM
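Tetracycline-induced HEK293 TREx D1 cells, force-coupled to calcium signalling, were dye-loaded with a no-wash calcium kit. Compound was pin-added after a 10 s baseline. Fluorescence was read kinetically at 1 cycle/s for 180 s, with calcium rises flagged as agonism.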
D1 antag – human D1 dopamine receptor antagonism; HEK293 TREx D1 cells, calcium flux, dopamine EC80; active compounds read low; activity change, negative = inhibition, % at 10 µM; 360,000 compounds, 3.2% hits; in the data active = activity change below about -30%
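Inducible Hek293 Trex D1 cells (tetracycline, overnight, 30 C). Calcium dye 30–90 min RT. Antagonist mode: EC80 dopamine added after 180 s compound read.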
Numbers stand for hits; . = inactive; / = not tested or not shown; ! = not active in a repeat. Sampled rows, rich in hits. Any-hit rate of the full collection: about 4.7%. Rule as the data show it, unless noted: active = activation above about 30%; inactive = the rest.

SMILES	D1 PAM	TRHR agonist	TRHR enhancer	D1 ag	D1 antag
Cc1cccc(NS(=O)(=O)c2cc(C(=O)NCCC3=CCCCC3)ccc2Cl)c1	.	.	34.6	.	.
Cc1cc(N2CCN(C)CC2)ccc1NC(=O)c1cccc(S(=O)(=O)N2CCc3ccccc3C2)c1	.	.	.	.	-87.3
CN(C)c1ccc(/C=C2\SC(=O)N(CC(O)Cn3c4ccccc4c4ccccc43)C2=O)cc1 (stereo not given)	.	.	.	45.7	.
OCCN1CCN(c2nc(-c3ccccc3)c3cc(Br)ccc3n2)CC1	44	.	.	45	.
CCOc1ccc(-n2nc3cc(C)c(N)cc3n2)cc1	.	.	.	.	-30
CCC1CCCCN1S(=O)(=O)c1ccc(NC(=O)c2nc(S(C)(=O)=O)ncc2Cl)cc1 (stereo not given)	.	.	.	.	-34
O=C1CCCN1CC(=O)N1CCCC(Nc2cccc(F)c2)C1 (stereo not given)	.	.	.	.	.
CCN1CCN(C(=O)Cn2ncc3c4ccccc4n(Cc4c(C)cc(C)cc4C)c3c2=O)CC1	.	.	.	.	.
CC(=O)Nc1c(C)nn(-c2ccc([N+](=O)[O-])cc2)c1C	.	.	36.9	.	.
CN(C)c1ccc(/C=C/c2cc[n+]([O-])cc2)cc1	.	61	.	73	.
COc1ccc(Cl)cc1NC(=O)Cn1c(=O)n(CCC(=O)NCc2ccc3c(c2)OCO3)c(=O)c2ccccc21	.	.	.	.	.
CCOc1ccc(CN2CCN(S(=O)(=O)c3ccc(Cl)cc3)CC2)cc1	.	.	.	.	.
Cc1ccc2[nH]c3c(=O)n(CCC4=CCCCC4)cnc3c2c1	.	.	.	.	.
CCCN(CC(=O)Nc1ccccc1OC)C(=O)C1=COCCO1	.	.	.	.	.
O=C(Nc1ncccc1O)c1cccc(S(=O)(=O)N2CCc3ccccc32)c1	.	.	.	.	.
CCCCCC(=O)N/N=C/c1ccccc1[N+](=O)[O-]	.	.	.	.	.
Cc1ccc(NC(=O)NC2CCN(S(=O)(=O)c3ccc(F)cc3)CC2)cc1	.	.	.	.	-53
O=C(N/N=C/c1ccc(OC(F)F)cc1)c1cc[n+]([O-])cc1	.	.	34	.	.
O=C(CCc1nc(-c2ccccc2F)no1)Nc1cccc(C(F)(F)F)c1	.	.	.	32	.
Cc1ccc(-c2nc3cccnc3s2)cc1NC(=O)C(C)C	.	.	.	30.1	.
CCCC(=O)n1nc(-c2cccnc2)nc1NCc1ccccc1	.	.	.	.	-42!
CC(C)Cn1c(=O)c2sccc2n2c(CCCC(=O)NCc3ccccc3Cl)nnc12	.	.	.	.	.
CCCc1nc(SC)ncc1C(=O)N1CCN(c2ccc(Cl)cc2)CC1	.	.	.	.	.
CCc1ccccc1Nc1sc(C(=O)c2cccc(OC)c2)c(N)c1S(=O)(=O)c1ccccc1	.	.	.	.	.
CN1/C(=C\C(=O)COC(=O)Cn2nnc(-c3ccccc3)n2)C(C)(C)c2ccccc21	.	.	.	.	-35
SMILES	D1 PAM	TRHR agonist	TRHR enhancer	D1 ag	D1 antag
COC(=O)c1ccc(CSc2ccc3nnc(-c4cccnc4)n3n2)o1	.	.	.	.	-46
CNC(=O)CSc1nc2cccnc2n1C1CCCCC1	.	.	.	.	.
COc1ccc(Nc2c3c(nc4ccc(NC(=O)c5ccc(F)cc5)cc24)CCCC3)cc1OC	.	.	42.5	.	.
COc1ccc(S(=O)(=O)c2c(Nc3ccc(C)cc3C)sc(C(=O)c3ccc(F)cc3)c2N)cc1	.	.	.	87.7	-48.1
C=CCn1c(SCC(=O)Nc2ccc(O)cc2)nc2sc(CC)cc2c1=O	.	.	.	.	-31.5
Cc1ccc2nc(NC(=O)CN3C(=O)NC4(CCCCC4)C3=O)sc2c1	.	.	.	.	.
COc1cccc(OCc2cc(C(=O)N3CCC(c4ccncc4)CC3)no2)c1	.	.	.	.	-36
CCCS(=O)(=O)N1CCCC(C(=O)Oc2ccccc2Cl)C1 (stereo not given)	.	.	.	.	.
CCn1cc(C(=O)OCC(=O)Nc2cc(OC)cc(OC)c2)c(=O)c2ccc(C)nc21	.	.	.	.	.
O=C(CCc1ccccc1)c1ccc2c(c1)OCCCO2	.	.	.	.	.
COc1ccccc1NC(=O)Nc1cc(NC(=O)Nc2ccccc2OC)c(C)nc1C	.	.	.	.	-93
C=CCOC(=O)C1=C(C)NC(C)=C(C(=O)OCC=C)C1c1ccco1	.	.	.	.	-30.2
CN1CCN(c2oc(COc3ccc(-c4ccccc4)cc3)nc2C#N)CC1	.	.	.	.	-35
CCS(=O)(=O)N1CCc2cc(C(=O)Nc3cc(OC)c(Cl)cc3OC)ccc21	.	.	.	.	.
COc1cc(C(=S)N2CCOCC2)ccc1OC(=O)c1ccccc1[N+](=O)[O-]	.	.	.	.	-33
COc1ccccc1OCC(O)CN1CCN(C(=O)c2ccccc2)CC1 (stereo not given)	.	.	.	.	-35.6
O=C(Nc1ccccc1)N1CCC(c2ccccc2)C1 (stereo not given)	.	.	.	.	.
CCOC(=O)C1(Cc2ccc(OC)cc2)CCN(S(C)(=O)=O)CC1	.	.	.	.	.
CC1(C)CC2CC(C)(CN2S(=O)(=O)c2ccc(C(=O)Nc3ccc(S(=O)(=O)N4CCOCC4)cc3)cc2)C1 (stereo not given)	.	.	.	.	.
Cc1cn2c(=O)cc(COc3ccccc3NC(=O)c3ccc(Cl)cc3)nc2s1	.	.	.	.	.
COc1cccc(OCc2cc(C(=O)N(C)C3CCOCC3)no2)c1	.	.	.	.	-56
O=C(Nc1ccccc1)C1CCCCN1S(=O)(=O)c1ccccc1 (stereo not given)	.	.	.	.	.
CCN(CC(=O)Nc1c(F)cccc1F)C(=O)Cc1c(C)nc2ccccc2c1C	.	.	.	.	-49
Cc1ccc(NCc2ccc(O)c3ncccc23)cc1C	.	.	.	.	.
COc1ccccc1-n1cnnc1SC(C)C(=O)NCC1CCCO1 (stereo not given)	.	.	.	.	.
SMILES	D1 PAM	TRHR agonist	TRHR enhancer	D1 ag	D1 antag
CCOc1ccc(CCNC(=O)c2ccc(CSCc3ccccc3C)o2)cc1OCC	.	.	.	36	.
CC1CCN(CCCNC(=O)c2ccc3c(=O)n(CCc4ccccc4)c(=O)[nH]c3c2)CC1	.	.	.	.	-42.4
CC(=O)c1ccc(S(=O)(=O)Nc2c(C)nn(C)c2C)cc1	.	.	.	.	.
O=C1c2ccccc2C(=O)c2c1cccc2N(CCO)CCO	.	.	.	.	.
Cc1nn(Cc2ccccc2)c2sc(C(=O)N3CCN(Cc4ccc5c(c4)OCO5)CC3)cc12	.	.	.	.	-31
COCc1c(C(=O)N2CCN(CCOc3ccccc3)CC2)oc2ccccc12	/	.	.	.	-45
